Screening data (PubChem)
A selection: hits, their analogues and other compounds. The true share with any hit is near 4.2%.
FBA Mtb inh – inhibitors of M. tuberculosis fructose-bisphosphate aldolase. P9WQA3. purified M. tuberculosis FBA, fluorescence read-out. inhibition, % at 1 µM. actives 2.3% (n = 360,000). AID 588726; in the data active means inhibition above about 27%
RecA intein inh – inhibitors of M. tuberculosis RecA intein splicing. cell-free RecA intein splicing, fluorescence. inhibition, % (test concentration not listed). actives 0.75% (n = 290,000); in the data active means inhibition above about 30%
Target sequence (P9WHJ3 whole entry, looked up): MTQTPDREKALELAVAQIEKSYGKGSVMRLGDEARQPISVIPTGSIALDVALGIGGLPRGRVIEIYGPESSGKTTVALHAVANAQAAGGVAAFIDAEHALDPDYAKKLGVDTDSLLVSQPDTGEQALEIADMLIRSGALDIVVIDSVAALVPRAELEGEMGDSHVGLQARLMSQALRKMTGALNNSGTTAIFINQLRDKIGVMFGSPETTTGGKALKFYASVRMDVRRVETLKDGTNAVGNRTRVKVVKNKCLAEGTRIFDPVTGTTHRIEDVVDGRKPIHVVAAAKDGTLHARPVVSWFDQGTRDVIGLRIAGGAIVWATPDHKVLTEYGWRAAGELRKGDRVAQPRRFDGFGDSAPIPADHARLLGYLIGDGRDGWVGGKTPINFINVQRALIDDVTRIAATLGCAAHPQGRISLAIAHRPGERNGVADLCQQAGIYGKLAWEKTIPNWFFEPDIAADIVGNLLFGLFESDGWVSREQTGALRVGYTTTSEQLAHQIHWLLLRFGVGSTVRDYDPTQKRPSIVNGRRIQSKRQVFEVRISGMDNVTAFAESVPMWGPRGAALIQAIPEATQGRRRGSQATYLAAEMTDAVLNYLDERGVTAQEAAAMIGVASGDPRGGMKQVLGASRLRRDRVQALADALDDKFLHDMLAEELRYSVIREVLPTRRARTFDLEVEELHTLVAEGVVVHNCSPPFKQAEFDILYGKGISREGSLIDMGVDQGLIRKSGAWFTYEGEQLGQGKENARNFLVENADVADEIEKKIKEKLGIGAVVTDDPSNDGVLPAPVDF
PrPC surface inh – inhibitors of human cell surface prion protein PrPC. TR-FRET read-out. actives 0.43% (n = 370,000). P04156. inhibition, % at 13.8 µM; in the data active means inhibition above about 24%
GDH-TPI counter – GDH-TPI coupled enzyme inhibition counter-screen; GDH-TPI coupled enzyme counterscreen, NADH absorbance; actives 1.2% (n = 360,000); AID 588335; inhibition, % at 4.8 µM; in the data active means inhibition above about 30%
BJeLR viability – BJeLR cell viability loss. BJeLR (HRASV12) viability, CellTiter-Glo ATP luminescence, 48 h. inhibition, % (no concentration beside the values). actives 0.17% (n = 300,000). AID 1554; in the data active means inhibition above about 50%
GFP chromophore – counter-screen GFP chromophore formation inhibition; shares compounds with RecA intein inh; cell-free GFP chromophore formation, fluorescence; EC50, µM; actives 83% (n = 2,100); AID 434968; call rule not given here
Large screens that a line does not name were inactive (follow-up assays come after a bar, where shown).

CC(C)(C)c1c(Cl)c(O)c(-c2ccccc2)c(=O)n1-c1ccccc1	RecA intein inh 30.8 | GFP chromophore inactive
NC(=O)c1c(-c2cccs2)csc1N	RecA intein inh 67 (no result: FBA Mtb inh, PrPC surface inh, GDH-TPI counter) | GFP chromophore 13
CCc1nnc(NC(=O)c2nc(S(=O)(=O)Cc3ccc(C)cc3)ncc2Cl)s1	RecA intein inh 76 | GFP chromophore 20
Cc1ccc(CNc2nc(C)nc3sc4c(c23)CCC4)cc1	none
CCOc1ccc(-n2nc3ccc(NC(=O)c4ccc5c(c4)OCCO5)cc3n2)cc1	none
COC(=O)C1CN(Cc2cn(Cc3ccc(Cl)cc3)nn2)CCS(=O)(=O)N1Cc1ccccc1 (stereo not given)	none (no result: FBA Mtb inh, RecA intein inh, GDH-TPI counter, BJeLR viability)
CCCCCCCCCCCCCCCC[N+](C)(C)C	RecA intein inh 36 | GFP chromophore 23
CSCCCNc1nc(C)nc2c1nnn2Cc1ccccc1	none (no result: FBA Mtb inh, RecA intein inh, GDH-TPI counter, BJeLR viability)
COc1ccc(-c2c(C)c3cc(O)ccc3oc2=O)cc1OC	none
CC(=O)N(Cc1ccc(F)cc1)C1=C(NCc2ccccc2)C(=O)c2ccccc2C1=O	RecA intein inh 77 (no result: PrPC surface inh) | GFP chromophore 5.9
C=CC[C@]1(c2ccccc2)C(=O)N2C[C@H]3CON(C)[C@H]3C[C@H]2c2ccccc21	none (no result: FBA Mtb inh, RecA intein inh, GDH-TPI counter, BJeLR viability)
CC(C)(C)N(Cc1cn(Cc2ccccc2)nn1)S(=O)(=O)c1ccc(N2CCCC2)cc1Br	none (no result: FBA Mtb inh, RecA intein inh, GDH-TPI counter, BJeLR viability)
COc1cc2nc(Nc3ccc(C)c(C)c3)nc(N)c2cc1OC	none
O=C(O)/C=C/C(=O)Nc1ccc(SC(F)(F)C(F)(F)C(F)(F)F)cc1	RecA intein inh 67.4 | GFP chromophore 37.4
Cc1onc(-c2c(Cl)cccc2Cl)c1C(=O)NC1CCCCC1	none
CC(C)c1nnc(NC(=O)c2nc(S(=O)(=O)Cc3ccc(F)cc3)ncc2Cl)s1	RecA intein inh 82 | GFP chromophore 16
[S-]c1nnc(-c2ccc(Br)cc2)n1-c1ccccc1.[Zn+2]	none
COc1ccc(NC(=O)/C(Cl)=C(/Cl)S(=O)(=O)Cc2ccccc2)cn1	RecA intein inh 76, PrPC surface inh 94 | GFP chromophore 7.5
O=C(CCn1nnc(-c2cccs2)n1)NCc1cccs1	none (no result: FBA Mtb inh, RecA intein inh, GDH-TPI counter, BJeLR viability)
O=C(OCn1ncc(Br)c(Br)c1=O)c1ccccc1Cl	RecA intein inh 64 (no result: PrPC surface inh) | GFP chromophore 1.8
Cc1cc(NCCN)nc2ccccc12	none
O=C(NN1C(=O)c2ccccc2NC1c1ccoc1)c1ccccc1 (stereo not given)	none
Cc1[nH]n(C)c(=O)c1C(=O)c1c(-c2ccccc2Cl)noc1C	RecA intein inh 74 | GFP chromophore 17
CCOc1ccc(NC(=O)CN2CCCN(c3ccc(OC)cc3)CC2)cc1	none (no result: FBA Mtb inh, RecA intein inh, GDH-TPI counter, BJeLR viability)
Cc1ccc(CNC(=O)c2ccc(N(C)S(=O)(=O)c3ccccc3)cc2)cc1	RecA intein inh 37.4 | GFP chromophore inactive
C/C(=N/NC(=O)Cc1cc(=O)[nH][nH]1)c1ccc([N+](=O)[O-])cc1	RecA intein inh 84 | GFP chromophore 7.4
Cc1cccc(CS(=O)(=O)c2ncc(Cl)c(C(=O)Nc3nnc(C(C)C)s3)n2)c1	RecA intein inh 86 (no result: PrPC surface inh) | GFP chromophore 0.86
C/C(=N\NC(=O)CC#N)c1cc2ccccc2oc1=O	RecA intein inh 86 | GFP chromophore 13
O=C(NC1CCCC1)C(c1ccc(F)cc1)N(Cc1ccc(Cl)cc1)C(=O)CCl (stereo not given)	RecA intein inh 59.1 | GFP chromophore 6.99
COc1ccc(-c2c(C#Cc3ccsc3)c3cc(-c4cccc5[nH]ccc45)ccc3n2C)cc1	none (no result: RecA intein inh, BJeLR viability)
COC(=O)c1c(NC(=O)/C=C/C(=O)O)sc(C)c1-c1ccc(C)c(C)c1	RecA intein inh 63 | GFP chromophore 38
O=C1Cc2ccccc2C(=O)N1Cc1ccccc1	RecA intein inh 90 (no result: BJeLR viability) | GFP chromophore 1.9
COC(=O)[C@H](CC(C)C)N(CCCc1cn(CC2CCCCC2)nn1)S(=O)(=O)c1ccccc1Br	none (no result: FBA Mtb inh, RecA intein inh, GDH-TPI counter, BJeLR viability)
Cc1ccc2c(COC(=O)CNS(=O)(=O)c3ccccc3)cc(=O)oc2c1	none (no result: RecA intein inh, BJeLR viability)
CS/C(=C/[N+](=O)[O-])Nc1cccc2c1C(C)CC2(C)C (stereo not given)	RecA intein inh 66.7 | GFP chromophore 37.8
Cc1nnc(N/N=C/c2c(Cl)cccc2Cl)n1N	none
C=CCN1C(=O)[C@@H](CC(=O)NCc2cccc(C(F)(F)F)c2)[C@]2(C(=O)OCC)CCCCC/C=C/12	none (no result: FBA Mtb inh, RecA intein inh, GDH-TPI counter, BJeLR viability)
COCCCn1c(C(=O)NCCC2=CCCCC2)cc2c(=O)n3cccc(C)c3nc21	none
COC(=O)[C@H]1C[C@@]2(N3CCCCC3)c3ccccc3N[C@H]2N1S(=O)(=O)c1ccc(C)cc1	none (no result: FBA Mtb inh, RecA intein inh, GDH-TPI counter, BJeLR viability)
CC(C)(C)c1csc(NC(=O)CS(=O)(=O)c2ccccc2)n1	none
O=c1[nH]c(Nc2ccccn2)cc2ccccc12	FBA Mtb inh 132, RecA intein inh 72 | GFP chromophore inactive
O=C(Oc1ccc(Br)cc1)C1CC(=O)N(c2ccc(F)cc2)C1 (stereo not given)	RecA intein inh 37 | GFP chromophore 35
CCOC(=O)c1c(NC(=O)/C=C/C(=O)O)sc(C)c1-c1ccc(F)cc1	RecA intein inh 60 | GFP chromophore 34
Cc1ccccc1CS(=O)(=O)c1nnc([C@H](Cc2ccccc2)NC(=O)OC(C)(C)C)o1	RecA intein inh 41.5 | GFP chromophore 11.7
COc1ccc(S[C@]2(C(=O)N3CCCC3)CC(=O)N(C(=O)/C=C/c3ccccc3)[C@@H]2c2ccc(OC)cc2)cc1	none (no result: FBA Mtb inh, RecA intein inh, GDH-TPI counter, BJeLR viability)
COCc1[nH]nc2c1C1(CCSCC1)C(C#N)=C(N)O2	RecA intein inh 74 | GFP chromophore 20
CCn1cc(C(=O)NCCC(C)C)c(=O)c2cc(F)c(N3CCN(C(=O)c4ccco4)CC3)cc21	none
O=C(N/N=C/c1coc2ccc(Cl)cc2c1=O)c1ccc(O)cc1	RecA intein inh 38 | GFP chromophore 32
CCn1c(SCC(=O)Nc2ccc(C)cc2)nc2nc3c(cc2c1=O)COC(C)(C)C3	GDH-TPI counter 30.6
COc1cccc(CNS(=O)(=O)c2c(C)nc3scc(C)n3c2=O)c1	none
COc1cc(/C=N/NC(=S)Nc2cccc(Cl)c2C)ccc1OCC(=O)N1CC(C)OC(C)C1 (stereo not given)	RecA intein inh 55.2, GDH-TPI counter 32.6 | GFP chromophore 36.7
CCCCNC(=O)C[C@H]1C[C@@]2(C(=O)OC)C(=C[C@H](C(C)C)O[C@@H]2C2CC2)N(Cc2ccccc2)C1=O	none (no result: FBA Mtb inh, RecA intein inh, GDH-TPI counter, BJeLR viability)
O=C(NCc1ccccc1)C1CCN(c2nc(-c3ccc(Br)cc3)cs2)CC1	none (no result: FBA Mtb inh, RecA intein inh, GDH-TPI counter, BJeLR viability)
O=S(=O)(Nc1c(O)ccc2ccccc12)c1cccc2ccccc12	RecA intein inh 84 (no result: PrPC surface inh) | GFP chromophore 4.3
O=C(Nc1ccc2oc(-c3cccnc3)nc2c1)c1ccc(Br)o1	none
Nc1ccc(Nc2ccccc2N)cc1	RecA intein inh 58 (no result: BJeLR viability) | GFP chromophore 20
CCCCCCCCN1C(=O)[C@@H](CC(=O)N2CCCCC2)C[C@@]2(C(=O)OC)C1=C[C@H](C(C)C)O[C@@H]2C1CC1	none (no result: FBA Mtb inh, RecA intein inh, GDH-TPI counter, BJeLR viability)
COCc1[nH]nc2c1C(c1ccc(OC)c(OC)c1)C(C#N)=C(N)O2 (stereo not given)	RecA intein inh 56 | GFP chromophore 31
O=C(C(=O)N1CCC(CNS(=O)(=O)c2ccc(OC(F)(F)F)cc2)CC1)c1cc2ccccc2o1	none (no result: FBA Mtb inh, RecA intein inh, GDH-TPI counter, BJeLR viability)
COc1cc(NCCCC(C)N)c2ncccc2c1 (stereo not given)	RecA intein inh 88 | GFP chromophore 10
CCCn1c2c(c(O)c(C(=O)NC)c1=O)CCCC2	none
